From PubChem BioAssay (NCI)
This is part of a sample that, as a whole, favours compounds with a hit. Of some 79,000 tested, about 15% had one in any assay. A number with no mark means an inactive call. Activity calls are given as the source filed them. No stated cut-off is given here; in the data, active means growth inhibition above about 70%; inactive means the rest. Where a SMILES comes first, the peptide text is derived from it. The star is where a group is joined. Boc = CC(C)(C)OC(=O)*; OBn = c1ccc(CO*)cc1

Assay: NCI Yeast Anticancer Drug Screen. Data for the mlh1 rad18 strain (AID 175)
Conditions: S. cerevisiae mlh1 rad18 strain growth inhibition; at 50.0 µM; hits give high values
Summary of the method: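 Vehicle-treated cultures served as the reference for growth inhibition in a yeast strain carrying DNA damage repair alterations exposed to each compound.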

SMILES	growth inhibition
C/C=C/C1OCC(C)(C)CO1	-1.5%
CCOC(=O)C(C(=O)OCC)C(C)(C)C	-9.2%
O=C1C(=O)C(CCc2ccccc2)C(=O)/C1=C\c1ccccc1 (stereo not given)	20.2%
O=C(O)C(=O)O.[Co+3].[NH-]C(Cc1ccccc1)C(=O)[O-].[NH-]CCN(CC[NH-])CC[NH-] (stereo not given)	25.6%
O=C(O)CCc1c[nH]c(=S)[nH]1	-1.7%
Cc1c([N+](=O)[O-])cc(C(C)(C)C)c(OC(=O)C(Cl)(Cl)Cl)c1[N+](=O)[O-]	72.8% (active)
COc1cc(NCCC(=O)O)c2ncccc2c1	0.7%
CC(=O)OCCOC1c2ccccc2-c2ccccc21	13.8%
COc1ccc2c(c1)N1CCc3cc(OC)c(OC)cc3C1C2 (stereo not given)	34.4%
O=C(Nc1cccc2c1C(=O)c1cc(Cl)ccc1C2=O)c1ccccc1	-2.3%
O=c1c(CN(CCO)CCO)c(-c2ccccc2)sc2ccccc12	14.7%
CCOP(=O)(OCC)C1=C(P(=O)(OCC)OCC)C(F)(F)C1(F)F	-6.3%
C(=Nc1ccc2c(c1)Cc1ccccc1-2)c1ccc2c(c1)OCO2	15.4%
CCCCOB(OCCCC)Oc1c(C(C)(C)C)cc(C)cc1C(C)(C)C	-3%
CC1=CCC2N=C(c3ccccc3)CC2(C)C1=O (stereo not given)	-16.6%
COc1c2cc(C(C)(C)C)cc1CSCc1cc(C(C)(C)C)cc(c1OC)CCCCC2	-1.6%
O=C(N/N=C/C=C/c1ccccc1)c1ccccc1O	29.6%
Oc1cc(CN2CCOCC2)c(O)c(CN2CCOCC2)c1CN1CCOCC1	-3.3%
c1ccc2c(c1)c1ccccc1c1c3ccccc3c3ccccc3c21	-20.1%
Clc1ccc(SCCCCSc2ccc(Cl)cc2)cc1	10.8%

SMILES	growth inhibition
CCCCNC(=O)Oc1cccc2ccccc12	-6.4%
NC(=O)C(=CN1C(=O)/C(=C/c2ccccc2O)SC1=S)C(N)=O	-24.1%
COCC(C)(CO)CC(C)CO (stereo not given)	-1.4%
Cc1cn(C2CC3OP(=O)(OCc4ccccc4)OCC3O2)c(=O)[nH]c1=O (stereo not given)	4.15%
NC(=O)SCC(=O)Nc1ccc2cccc3c2c1CC3	85.2% (active)
CSC1=C(CCC(C)CCCC(C)CCCC(C)CCCC(C)CCCC(C)CCCC(C)C)C(=O)c2sccc2C1=O (stereo not given)	-5.95%
O=CNC1CCCCC1c1ccc(C2CCCCC2NC=O)cc1 (stereo not given)	22.8%
Nc1ccccc1OCCOCCOc1ccccc1N	-10.5%
CC1C2=C(CCCC2=O)O/C1=N\O (stereo not given)	12.2%
COc1ccccc1C(O)c1ccccc1 (stereo not given)	3.75%
O=C(CCc1nnc2s/c(=C\c3ccccc3)c(=O)n12)Nc1cc(Cl)ccc1Cl	-1.45%
Cc1ccc2ccccc2[n+]1CC(=O)c1ccc2c(c1)OCO2	10.7%
CC1(C)OC(=O)C(=Cc2ccc(O)cc2)C(=O)O1	-34.3%
COC(=O)C(C)(NC(=O)C(CC(=O)OC(C)(C)C)NC(=O)OC(C)(C)C)c1ccccc1 (stereo not given)	36%
CC(=O)/C(=C\n1c(=S)[nH]c2ccc([N+](=O)[O-])cc21)C(=O)Nc1ccccc1C	-7.3%
N#Cc1cccc2c(S(=O)(=O)O)cccc12	-10.8%
c1ccc2cc3c(cc2c1)OP1(=NP2(=NP4(=N1)Oc1cc5ccccc5cc1O4)Oc1cc4ccccc4cc1O2)O3	12.6%
CC(C)CC(NC(=O)OC(C)(C)C)C(=O)NC(CCC(=O)OCc1ccccc1)C(N)=O (stereo not drawn) (Boc-Leu-Glu(OBn)-NH2; configuration not given here)	4.65%
N#CC(c1ccccc1)N1CCCN(C(C#N)c2ccccc2)C1c1ccccc1O (stereo not given)	13.2%
CN(N=O)C(=O)NC(C=O)C(O)C(O)C(O)CO (stereo not given)	1.6%
